Data taken from PMC4336329 (PLoS ONE, 2015).
About 14,000 (4.5%) of roughly 310,000 compounds showed an effect of 50% or more. Effects have a minus sign here. The sample as a whole holds a higher share of strong results than the screen did.

Target: human ether-à-go-go-related gene (hERG) potassium channel (human, UniProt Q12809)
Assay: primary screen, population patch clamp on CHO cells stably expressing hERG; higher = less effect of the substance
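Further: peak tail current of the secondary pulse compared with the same well before compound.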

human ether-à-go-go-related gene (hERG) potassium channel, sequence (Q12809 whole entry, looked up): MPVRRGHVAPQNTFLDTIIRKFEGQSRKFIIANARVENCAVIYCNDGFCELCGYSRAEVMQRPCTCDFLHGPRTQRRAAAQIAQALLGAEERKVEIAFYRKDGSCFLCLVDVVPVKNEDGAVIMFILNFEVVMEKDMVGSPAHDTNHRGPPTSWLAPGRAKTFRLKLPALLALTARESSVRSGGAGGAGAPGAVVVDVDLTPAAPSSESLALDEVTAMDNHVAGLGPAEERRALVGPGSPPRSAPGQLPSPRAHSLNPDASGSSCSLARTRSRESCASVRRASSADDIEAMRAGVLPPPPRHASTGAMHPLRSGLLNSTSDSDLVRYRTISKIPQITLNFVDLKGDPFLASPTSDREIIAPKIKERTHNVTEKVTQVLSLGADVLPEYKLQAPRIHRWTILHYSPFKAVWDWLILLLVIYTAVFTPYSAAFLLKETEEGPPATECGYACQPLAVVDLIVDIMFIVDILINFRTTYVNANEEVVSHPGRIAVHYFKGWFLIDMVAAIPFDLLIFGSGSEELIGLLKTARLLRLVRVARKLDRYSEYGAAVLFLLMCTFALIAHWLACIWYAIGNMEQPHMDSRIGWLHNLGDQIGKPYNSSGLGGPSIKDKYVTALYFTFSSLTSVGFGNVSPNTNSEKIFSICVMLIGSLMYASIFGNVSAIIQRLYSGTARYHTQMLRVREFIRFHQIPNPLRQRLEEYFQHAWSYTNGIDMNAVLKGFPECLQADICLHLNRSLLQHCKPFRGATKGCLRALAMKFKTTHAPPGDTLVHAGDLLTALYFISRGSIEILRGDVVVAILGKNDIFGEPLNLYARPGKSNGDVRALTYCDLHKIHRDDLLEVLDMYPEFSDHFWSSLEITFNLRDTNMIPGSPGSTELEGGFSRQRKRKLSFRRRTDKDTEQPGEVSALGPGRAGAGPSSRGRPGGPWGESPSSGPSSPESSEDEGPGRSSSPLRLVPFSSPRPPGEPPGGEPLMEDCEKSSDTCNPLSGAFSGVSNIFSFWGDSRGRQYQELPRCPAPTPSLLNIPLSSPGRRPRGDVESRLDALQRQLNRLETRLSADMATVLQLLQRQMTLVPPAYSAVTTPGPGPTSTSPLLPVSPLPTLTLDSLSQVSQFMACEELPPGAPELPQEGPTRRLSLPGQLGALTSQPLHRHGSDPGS

First: CCN(CCNC(=O)C1CCN(S(=O)(=O)c2c(C)noc2C)CC1)c1ccccc1
Second: CC1CCCCN1CC(=O)Nc1ccc(Oc2ccccc2)cc1.Cl (stereo not drawn)
The “hERG current change (%, negative = inhibition) at 10uM” value of the first is higher: -1.06% for the first, -50.7% for the second.

First: COc1cc(/C=C/C(=O)NCc2cccnc2)cc(OC)c1OC
Second: COc1ccc(C(=O)NCc2cccnc2)cc1
The “hERG current change (%, negative = inhibition) at 10uM” value of the first is higher: 0.841% for the first, -1.7% for the second.

Compared with `CCOC(=O)Cc1csc(NC(=O)CN2CCOCC2)n1`, `COc1ccc(NC(=O)CN2CCC(C(N)=O)(N3CCCCC3)CC2)cc1` is lower in “hERG current change (%, negative = inhibition) at 10uM” value: 14.1% for the first, 0.362% for the second.

First: CCOC(=O)[C@@H]1[C@H]2COc3ccccc3[C@H]2N2C(=O)N(c3ccc(C)cc3)C(=O)[C@]12C
Second: Cc1ccc(CCNC(=O)c2nn(C)c3c2CS(=O)(=O)c2ccccc2-3)cc1
The “hERG current change (%, negative = inhibition) at 10uM” value of the first is higher: -1.42% for the first, -39.7% for the second.

Going from `CCCNC(=O)c1n[nH]c2c1CC(C(C)(C)CC)CC2` (stereo not drawn) to `CC(C)C(NC(=O)C1CCC(C(C)(C)C)CC1)C(=O)NCCc1ccc(S(N)(=O)=O)cc1` (stereo not drawn), the “hERG current change (%, negative = inhibition) at 10uM” value rises from 1.27% to 14.1%.

First: C=CCNc1ncnc2c1cnn2-c1ccc(C)cc1C
Second: Cc1cccc(NC(=O)CN2C(=O)S/C(=C\c3cc(C)n(C)c3C)C2=O)c1
The “hERG current change (%, negative = inhibition) at 10uM” value of the first is higher: 3.76% for the first, -10.7% for the second.

Going from `NS(=O)(=O)c1ccc(N/N=C/c2ccc[nH]2)c([N+](=O)[O-])c1` to `Fc1ccc(/C=N/Nc2nccnc2Cl)cc1`, the “hERG current change (%, negative = inhibition) at 10uM” value rises from 0.228% to 9.05%.

Compared with `COc1cccc(C(=O)Nc2ccc3nc4n(c(=O)c3c2)CCCC4)c1`, `O=C(Nc1ccc2nc3n(c(=O)c2c1)CCCC3)c1cccc(F)c1` is higher in “hERG current change (%, negative = inhibition) at 10uM” value: -62.9% for the first, -43.9% for the second.

Going from `COc1cc(NC(=O)C(=O)Nc2ccc3nc4n(c(=O)c3c2)CCCCC4)cc(OC)c1OC` to `COc1cc(C(=O)Nc2ccc3nc4n(c(=O)c3c2)CCCCC4)cc(OC)c1OC`, the “hERG current change (%, negative = inhibition) at 10uM” value falls from -1.55% to -67.7%.

Compared with `COc1cc(OC)cc(C(=O)Nc2ccc3nc4n(c(=O)c3c2)CCCCC4)c1`, `COc1cc(OC)cc(C(=O)Nc2ccc3nc4n(c(=O)c3c2)CCCC4)c1` is higher in “hERG current change (%, negative = inhibition) at 10uM” value: -48.7% for the first, 11.2% for the second.

First: COc1ccc(Cl)cc1NS(=O)(=O)c1cn(C)nc1C
Second: CCN1CCC(Nc2ccnc3cc(Cl)ccc23)CC1
The “hERG current change (%, negative = inhibition) at 10uM” value of the first is higher: 7.1% for the first, -40.5% for the second.

Going from `COC(=O)C1=C(c2ccc(OC)c(OC)c2)C[C@@H]2CC[C@H]1N2C(=O)NCC1CC1` to `COc1ccc(NC(=O)CN2CCC(C(N)=O)(N3CCCCC3)CC2)c(OC)c1`, the “hERG current change (%, negative = inhibition) at 10uM” value falls from 15.1% to 1.56%.

Compared with `O=C(CSc1ccc(-c2ccco2)nn1)NCc1ccccc1Cl`, `O=C(NCc1ccccc1Cl)/C(=C\c1cccnc1)NC(=O)c1ccccc1` is higher in “hERG current change (%, negative = inhibition) at 10uM” value: -49.1% for the first, -48.7% for the second.

Compared with `Clc1nccnc1N/N=C/c1ccc(Br)cc1`, `Oc1ccc(/C=N/Nc2nccnc2Cl)cc1` is higher in “hERG current change (%, negative = inhibition) at 10uM” value: -50.3% for the first, 1.47% for the second.

Going from `CC1CCCCN1CC(=O)Nc1ccc(N2CCCCCC2)cc1.O=C(O)C(=O)O` (stereo not drawn) to `CC1CCN(CC(=O)Nc2ccc(N3CCCCCC3)cc2)CC1.O=C(O)C(=O)O`, the “hERG current change (%, negative = inhibition) at 10uM” value falls from -13.2% to -14.1%.

First: CC1CCCCN1CC(=O)Nc1ccc2c(c1)OCO2.O=C(O)C(=O)O (stereo not drawn)
Second: O=C(CN1CCCCCC1)Nc1ccccc1.O=C(O)C(=O)O
The “hERG current change (%, negative = inhibition) at 10uM” value of the first is lower: -20.1% for the first, 10.8% for the second.

Going from `NC(=O)C1(N2CCCCC2)CCN(CC(=O)Nc2ccc(Oc3ccccc3)cc2)CC1` to `NC(=O)C1(N2CCCCC2)CCN(CC(=O)Nc2ccccc2-c2ccccc2)CC1`, the “hERG current change (%, negative = inhibition) at 10uM” value rises from -67.8% to 14.6%.

Compared with `O=C(CN1CCCCC1)Nc1cccc(Oc2ccccc2)c1`, `Cl.O=C(CN1CCCCCC1)Nc1ccc(Oc2ccccc2)cc1` is lower in “hERG current change (%, negative = inhibition) at 10uM” value: -50.7% for the first, -78.6% for the second.

Going from `O=C(CN1CCCCCC1)Nc1cccc(NC(=O)CN2CCCCCC2)c1` to `O=C(CN1CCCC1)Nc1ccc(Oc2ccc(NC(=O)CN3CCCC3)cc2)cc1`, the “hERG current change (%, negative = inhibition) at 10uM” value rises from 13% to 17.3%.

Going from `O=C(CN1CCCCC1)Nc1ccc(N2CCCCCC2)cc1.O=C(O)C(=O)O` to `COc1cccc(NC(=O)CN2CCCCCC2)c1.Cl`, the “hERG current change (%, negative = inhibition) at 10uM” value rises from -88.7% to 11.6%.

Going from `O=C(Nc1ccccc1)OCc1ccccn1` to `CN1CCN(CC(=O)Nc2ccc(Oc3ccccc3)cc2)CC1`, the “hERG current change (%, negative = inhibition) at 10uM” value falls from 10.8% to -47.5%.

First: COc1ccc(C2=NN(CN3C(=O)C(=O)c4ccccc43)C(c3ccc(OC)cc3)C2)cc1 (stereo not drawn)
Second: COc1ccc(/C=C(\NC(=O)c2ccccc2)C(=O)NCc2cccnc2)cc1
The “hERG current change (%, negative = inhibition) at 10uM” value of the first is higher: 9.84% for the first, -70.5% for the second.

Compared with `Cc1cc(-c2ccccc2)nc(SCc2ccc(C(=O)O)o2)n1`, `COCCN(C(=O)CSc1nc2ccc(Cl)cc2[nH]1)c1c(N)n(Cc2ccccc2)c(=O)[nH]c1=O` is lower in “hERG current change (%, negative = inhibition) at 10uM” value: -3.89% for the first, -7.02% for the second.

Compared with `Cc1ccc(C(=O)Nc2cccnc2)cc1Cl`, `Cc1ccc(C(=O)N/C(=C\c2ccccc2)C(=O)NCc2cccnc2)cc1` is lower in “hERG current change (%, negative = inhibition) at 10uM” value: 4.54% for the first, -71.9% for the second.

Compared with `O=C(NCC(=O)N1CCN(C(c2ccccc2)c2ccccc2)CC1)c1ccc(Br)o1`, `O=C(NCc1cccnc1)/C(=C/c1ccccc1)NC(=O)c1ccccc1` is lower in “hERG current change (%, negative = inhibition) at 10uM” value: 8.38% for the first, -34.5% for the second.

Compared with `Cc1cc(Br)c(NC(=O)CN(C)CCOc2ccccc2)c(Br)c1`, `Cc1cc(C)n(CC(O)Cn2c3ccc(Br)cc3c3cc(Br)ccc32)c(=O)n1` (stereo not drawn) is higher in “hERG current change (%, negative = inhibition) at 10uM” value: -19.5% for the first, 19.5% for the second.

Compared with `COc1ccc(Cn2nnc3c(=O)[nH]c(C(=O)NCCc4ccc(F)cc4)nc32)cc1OC`, `COc1ccc(CNC(=O)C(=O)NCc2cccnc2)cc1` is lower in “hERG current change (%, negative = inhibition) at 10uM” value: 7.28% for the first, -6.16% for the second.

Compared with `NC(=O)C1(N2CCCCC2)CCN(CC(=O)Nc2cc(Cl)ccc2Cl)CC1`, `O=C(CN1CCCCC1)Nc1cc(Cl)ccc1Cl` is higher in “hERG current change (%, negative = inhibition) at 10uM” value: -72% for the first, -0.685% for the second.

First: NC(=O)C1(N2CCCCC2)CCN(Cc2ccccc2)CC1
Second: NC(=O)C1(N2CCCCC2)CCN(Cc2ccc(Br)cc2)CC1
The “hERG current change (%, negative = inhibition) at 10uM” value of the first is higher: 2.53% for the first, -51% for the second.

First: NC(=O)C1(N2CCCCC2)CCN(Cc2ccc(F)cc2)CC1
Second: COc1ccc2c(N)c(C(=O)NN)[nH]c2c1
The “hERG current change (%, negative = inhibition) at 10uM” value of the first is lower: -6.92% for the first, 2.16% for the second.

Going from `O=C(/C=C/Nc1ccc(S(=O)(=O)Nc2ncccn2)cc1)c1cccs1` to `O=C(NCc1cccnc1)/C(=C/c1ccc(Cl)cc1)NC(=O)c1ccccc1`, the “hERG current change (%, negative = inhibition) at 10uM” value falls from 4.26% to -68.5%.

First: COc1ccc(/C=C(\NC(=O)c2ccccc2)C(=O)N/N=C/c2cccnc2)cc1
Second: COc1ccc(C(=O)N/C(=C\c2ccccc2)C(=O)NCc2cccnc2)cc1
The “hERG current change (%, negative = inhibition) at 10uM” value of the first is higher: -5.03% for the first, -70.8% for the second.

Compared with `CN(C)c1ccc(/C=C(\NC(=O)c2ccccc2)C(=O)NCc2cccnc2)cc1`, `COc1ccc(/C=C(/NC(=O)c2ccccc2)C(=O)NCc2ccco2)cc1` is higher in “hERG current change (%, negative = inhibition) at 10uM” value: -18.9% for the first, 27% for the second.
